According to PubChem BioAssay (Tox21):
Records with an inconclusive call do not appear. Active and inactive are the calls of the source. Unless noted, the call rests on the fitted dose curve.

Key:
[1] = Nuclear factor erythroid 2-related factor 2/antioxidant responsive element (Nrf2/ARE) small molecule agonists: luciferase reporter gene qHTS assay in human keratinocytes (AID 1919969); further: nearly all actives have a fitted effect of over 35% in size
[2] = molecular target: KiSS-1 receptor (Homo sapiens) (UniProt Q969F8); experiment: Human kisspeptin (KISS1R) small molecule agonists, calcium flux assay in KISS1R-HEK293 cells (AID 1920064; active means well fitted activation curve with a large enough effect in the repeat runs)
KiSS-1 receptor (Homo sapiens), sequence (Q969F8 whole entry, looked up): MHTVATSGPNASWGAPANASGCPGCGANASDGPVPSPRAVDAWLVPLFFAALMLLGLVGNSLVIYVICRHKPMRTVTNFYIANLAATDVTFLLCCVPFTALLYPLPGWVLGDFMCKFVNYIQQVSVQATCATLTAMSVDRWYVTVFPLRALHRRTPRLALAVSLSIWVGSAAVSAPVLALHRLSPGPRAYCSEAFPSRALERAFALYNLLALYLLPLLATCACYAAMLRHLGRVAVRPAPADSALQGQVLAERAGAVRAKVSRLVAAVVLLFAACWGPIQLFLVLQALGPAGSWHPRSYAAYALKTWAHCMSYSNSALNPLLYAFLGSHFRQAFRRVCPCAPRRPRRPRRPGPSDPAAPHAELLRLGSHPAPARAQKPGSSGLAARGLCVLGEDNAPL
In short: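 Kinetic calcium assay, 1 s sampling over 3 min at Ex/Em 480/540, in HEK293 cells engineered with human KISS1R; compounds delivered in DMSO after 1 h dye loading.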

[3] = G protein-coupled receptor (GPCR) small molecule agonists, calcium flux assay: HEK293 wild type cell line counter screen (AID 1920065)
In short: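 Calcium-sensitive dye, loaded 1 h at 37 C into cells cultured 18 h, reports compound-evoked calcium release as fluorescence (Ex/Em 480/540), measured over 3 min. Agonist mode; 15-point titrations, triplicate.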

[4] = p53 small molecule agonists, cell-based qHTS assay with human liver microsomes (AID 1963577);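 further: p53 response element beta-lactamase reporter cells with liver microsomes plus NADPH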
In short: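 16 h, 37 C exposure of p53RE-bla cells to compounds with human liver microsomes and NADPH (0.5 mg/mL final each); detection via LiveBLAzer mixture, 2 h dark at room temperature.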

[5] = p53 small molecule agonists, cell-based qHTS assay with rat liver microsomes (AID 1963578)
In short: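 With rat liver microsomes and NADPH present (0.5 mg/mL final each), p53RE-bla cells are treated with compound for 16 h at 37 C. LiveBLAzer detection mixture is then applied for 2 h at room temperature in the dark.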

[6] = p53 small molecule agonists, cell-based qHTS assay with human liver microsomes: qHTS cell viability counter screen (AID 1963579); further: nearly all actives have a fitted effect of over 45% in size
In short: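 In this multiplexed counter screen, the reporter plates were subsequently treated with CellTiter-Glo so that cell viability, reflected by luminescence, could be recorded for p53RE-bla cells dosed 16 h with compounds under microsomal activation (HLM and NADPH).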

[7] = p53 small molecule agonists, cell-based qHTS assay with rat liver microsomes: qHTS cell viability counter screen (AID 1963580); further: nearly all actives have a fitted effect of over 45% in size
In short: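 HCT-116 p53RE-bla, 4,000 cells/well, 5 h pre-incubation; cpd + rat liver microsomes 0.5 mg/mL + NADPH 0.5 mg/mL (final); 16 h, 37 C; CellTiter-Glo, 30 min RT; luminescence.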

[8] = p53 small molecule agonists, cell-based qHTS assay: qHTS cell viability counter screen (AID 1963581); further: nearly all actives have a fitted effect of over 45% in size
In short: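 Following 5 h attachment, HCT-116 p53RE-bla cells took up compound for 16 h at 37 C; the reporter was read with B/G FRET substrate (2 h RT), and viability then via CellTiter-Glo ATP luminescence.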

[9] = p53 small molecule agonists, cell-based qHTS assay (AID 1963582; active means well fitted activation curve with a large enough effect in the signal ratio in the repeat runs, not every such curve was filed as active; the % refers to the signal ratio)
In short: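 In this cell-based concentration-response screen, a p53 response element drives beta-lactamase; cells received DMSO-borne compounds after 5 h culture and were incubated a further 16 h before FRET substrate development.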

[10] = molecular target: 5-hydroxytryptamine receptor 2A (Homo sapiens) (UniProt P28223); experiment: 5-hydroxytryptamine receptor 2A (HTR2A) small molecule antagonists, cell-based qHTS assay (AID 1963586); further: nearly all actives have a fitted effect of over 45% in size; further: potency means the concentration at half of the fitted maximal effect
5-hydroxytryptamine receptor 2A (Homo sapiens), sequence (P28223 whole entry, looked up): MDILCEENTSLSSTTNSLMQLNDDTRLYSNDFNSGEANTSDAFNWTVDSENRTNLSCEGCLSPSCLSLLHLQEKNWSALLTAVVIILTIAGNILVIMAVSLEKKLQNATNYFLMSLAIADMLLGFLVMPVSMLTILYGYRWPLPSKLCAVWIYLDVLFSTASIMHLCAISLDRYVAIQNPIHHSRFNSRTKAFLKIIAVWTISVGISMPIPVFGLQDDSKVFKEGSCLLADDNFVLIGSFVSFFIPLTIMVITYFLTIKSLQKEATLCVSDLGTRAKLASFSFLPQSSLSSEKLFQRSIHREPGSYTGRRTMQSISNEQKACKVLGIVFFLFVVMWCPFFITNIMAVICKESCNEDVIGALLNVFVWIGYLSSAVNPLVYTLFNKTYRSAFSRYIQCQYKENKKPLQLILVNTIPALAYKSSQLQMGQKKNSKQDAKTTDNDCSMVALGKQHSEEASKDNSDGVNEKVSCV
In short: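 Antagonist-mode intracellular calcium assay: DOI (4 nM) added after 5 min compound pre-incubation at room temperature to dye-loaded HTR2A-CHO cells. Fluorescence followed for 3 min, sampled every second.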

[11] = molecular target: 5-hydroxytryptamine receptor 2A (Homo sapiens) (UniProt P28223); experiment: 5-hydroxytryptamine receptor 2A (HTR2A) small molecule agonists, cell-based qHTS assay (AID 1963587); further: nearly all actives have a fitted effect of over 30% in size
In short: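 Kinetic calcium-flux fluorescence (2 min, 1 sec intervals) after compound addition in agonist mode. HTR2A-CHO cells were cultured 18 h, then dye-loaded 1 h at 37 C.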

[12] = molecular target: Muscarinic acetylcholine receptor M1 (Homo sapiens) (UniProt P11229); experiment: Cholinergic receptor muscarinic 1 (CHRM1) small molecule agonists, cell-based qHTS assay (AID 1963589); further: nearly all actives have a fitted effect of over 35% in size
Muscarinic acetylcholine receptor M1 (Homo sapiens), sequence (P11229 whole entry, looked up): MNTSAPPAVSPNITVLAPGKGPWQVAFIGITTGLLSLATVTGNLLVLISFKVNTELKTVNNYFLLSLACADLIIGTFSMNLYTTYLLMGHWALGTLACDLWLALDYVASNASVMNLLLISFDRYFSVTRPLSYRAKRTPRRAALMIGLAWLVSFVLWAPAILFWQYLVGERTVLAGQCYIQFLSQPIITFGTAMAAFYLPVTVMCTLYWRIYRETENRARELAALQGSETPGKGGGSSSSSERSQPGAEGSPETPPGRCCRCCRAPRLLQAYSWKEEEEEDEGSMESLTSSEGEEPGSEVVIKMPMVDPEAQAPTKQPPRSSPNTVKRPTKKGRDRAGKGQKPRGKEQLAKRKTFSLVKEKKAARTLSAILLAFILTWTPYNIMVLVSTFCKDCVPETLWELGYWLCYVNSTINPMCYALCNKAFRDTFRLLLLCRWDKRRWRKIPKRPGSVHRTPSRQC
In short: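 Measures agonist-induced intracellular calcium rise. Stable human CHRM1 CHO line, 1 h dye load at 37 C, compounds from DMSO, kinetic fluorescence read.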

[13] = cAMP Responsive Elements (CRE) small molecule antagonists, cell-based qHTS assay (AID 1963591; active means well fitted inhibition curve with a large enough effect in the signal ratio in the repeat runs, not every such curve was filed as active; the % refers to the signal ratio)
In short: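 HEK293T cells carrying a CRE-driven beta-lactamase reporter receive compound and NKH477 (0.25 uM final) for 3 h. Fluorescence from LiveBLAzer B/G FRET substrate is read after 2 h at room temperature.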

[14] = molecular target: Beta-2 adrenergic receptor (Homo sapiens) (UniProt P07550); experiment: Adrenergic beta2 receptor (ADRB2) small molecule antagonists, cell-based qHTS assay (AID 1963592); further: series mostly up to about 92 µM; nearly all actives have a fitted effect of over 50% in size
Beta-2 adrenergic receptor (Homo sapiens), sequence (P07550 whole entry, looked up): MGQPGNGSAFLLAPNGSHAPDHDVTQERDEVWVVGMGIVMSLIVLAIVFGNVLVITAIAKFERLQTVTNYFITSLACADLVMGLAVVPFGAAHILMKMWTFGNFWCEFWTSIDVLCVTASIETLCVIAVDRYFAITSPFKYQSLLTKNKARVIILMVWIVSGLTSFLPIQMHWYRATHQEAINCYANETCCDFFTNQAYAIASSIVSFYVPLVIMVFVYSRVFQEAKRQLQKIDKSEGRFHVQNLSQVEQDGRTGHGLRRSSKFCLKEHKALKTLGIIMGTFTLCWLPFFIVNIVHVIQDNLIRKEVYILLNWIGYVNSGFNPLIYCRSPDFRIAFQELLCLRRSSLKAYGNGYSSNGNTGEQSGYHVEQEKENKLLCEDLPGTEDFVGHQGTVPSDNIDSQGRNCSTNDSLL
In short: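 Cells (CHO, stable ADRB2 overexpression) incubated 18-20hr at 37C; compounds added from DMSO; agonist mix (1nM isoproterenol, 100uM IBMX, 25uM Ro-20-1724) added; 0.5hr RT; d2-cAMP and anti-cAMP-cryptate added; 1hr RT; 665/615 nm read.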

[15] = molecular target: D(2) dopamine receptor (Homo sapiens) (UniProt P14416); experiment: Dopamine D2 receptor (DRD2) small molecule antagonists, cell-based qHTS assay (AID 1963595; active means well fitted inhibition curve with a large enough effect in the signal ratio in the repeat runs, with a control signal flat; the % refers to the signal ratio)
D(2) dopamine receptor (Homo sapiens), sequence (P14416 whole entry, looked up): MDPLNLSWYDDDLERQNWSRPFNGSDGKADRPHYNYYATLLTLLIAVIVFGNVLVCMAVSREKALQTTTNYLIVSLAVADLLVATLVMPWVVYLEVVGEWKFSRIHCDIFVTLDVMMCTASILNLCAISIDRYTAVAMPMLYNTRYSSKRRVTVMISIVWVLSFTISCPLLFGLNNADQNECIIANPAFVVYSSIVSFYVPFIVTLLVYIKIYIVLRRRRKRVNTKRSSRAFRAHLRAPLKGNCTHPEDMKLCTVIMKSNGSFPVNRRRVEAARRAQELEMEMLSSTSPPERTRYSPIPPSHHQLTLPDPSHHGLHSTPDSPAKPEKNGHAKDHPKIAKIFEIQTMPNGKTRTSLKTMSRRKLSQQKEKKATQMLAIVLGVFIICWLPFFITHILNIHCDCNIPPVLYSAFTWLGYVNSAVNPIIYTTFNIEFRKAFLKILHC
In short: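 Human DRD2 antagonist qHTS measuring cAMP by HTRF. The cells are exposed to compound for 10 min, then to NKH477 (200 nM) and quinpirole (12 nM) for 30 min at RT, with Ro20-1724 (0.1 mM) present throughout.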

[16] = molecular target: Gonadotropin-releasing hormone receptor (Homo sapiens) (UniProt P30968); experiment: Human gonadotropin-releasing hormone receptor (GnRHR) small molecule agonists, calcium flux assay in GnRHR-HEK293 cells (AID 1920063); further: nearly all actives have a fitted effect of over 35% in size
Gonadotropin-releasing hormone receptor (Homo sapiens), sequence (P30968 whole entry, looked up): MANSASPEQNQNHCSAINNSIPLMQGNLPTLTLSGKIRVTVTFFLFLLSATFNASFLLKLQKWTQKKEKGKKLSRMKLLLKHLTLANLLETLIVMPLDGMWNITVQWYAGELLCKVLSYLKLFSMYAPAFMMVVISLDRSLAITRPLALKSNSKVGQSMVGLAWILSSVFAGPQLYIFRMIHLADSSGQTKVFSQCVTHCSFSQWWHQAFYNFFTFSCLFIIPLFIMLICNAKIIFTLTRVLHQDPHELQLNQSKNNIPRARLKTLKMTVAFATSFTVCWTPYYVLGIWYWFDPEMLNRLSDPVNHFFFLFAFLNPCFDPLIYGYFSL
In short: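 We seeded human GnRHR-expressing HEK293 cells for 18 hours, loaded them with calcium dye for an hour at 37 C, added test compounds, and recorded fluorescence intensity kinetically for three minutes.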

[17] = molecular target: Muscarinic acetylcholine receptor M1 (Homo sapiens) (UniProt P11229); experiment: Cholinergic receptor muscarinic 1 (CHRM1) small molecule antagonists, cell-based qHTS assay (AID 1963588); further: nearly all actives have a fitted effect of over 40% in size
In short: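 CHRM1-CHO calcium-flux assay, antagonist mode. Cells were seeded 18 h, dye-loaded 1 h at 37 C and given compound for 5 min at RT, then acetylcholine was added at 50nM. FDSS fluorescence was read 3 min; 15 concentrations, three runs.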

[18] = cAMP Responsive Elements (CRE) small molecule agonists, cell-based qHTS assay (AID 1963590)
In short: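 A CRE-responsive beta-lactamase reporter in HEK 293T cells was used. Treatment ran 3 h at 37 C; detection used LiveBLAzer B/G FRET substrate for 2 h at room temperature.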

[19] = molecular target: D(2) dopamine receptor (Homo sapiens) (UniProt P14416); experiment: Dopamine D2 receptor (DRD2) small molecule agonists, cell-based qHTS assay (AID 1963594); further: nearly all actives have a fitted effect of over 35% in size
In short: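 cAMP accumulation in DRD2-HEK293 cells measured by HTRF after 1 h detection; compounds added 10 min before NKH477 (200nM […]) forskolin-analogue stimulation, 30 min at room temperature, with Ro20-1724 present at 0.1 mM final.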

[20] = molecular target: Beta-2 adrenergic receptor (Homo sapiens) (UniProt P07550); experiment: Adrenergic beta2 receptor (ADRB2) small molecule agonists, cell-based qHTS assay (AID 1963593);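 further: CHO cells stably overexpressing human ADRB2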
In short: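 CHO cells stably over-expressing ADRB2 were plated overnight at 37C, then dosed with compounds plus a stimulation mix containing 100uM IBMX and 25uM Ro-20-1724 for 0.5hr at room temperature. cAMP was measured by HTRF competition, 1hr.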

Measured: Potency

CCCCOCCOC(=O)COc1cc(Cl)c(Cl)cc1Cl
active: [10] 9.42 µM
not listed: [16] | [17] | [18] | [19] | [20]
inactive: all other assays above

COc1ccc(OC)c(OC)c1
not listed: [1] | [7] | [9] | [10] | [14] | [20]
inactive: all other assays above

O=C1CC2(CCCC2)CC(=O)N1
not listed: [1] | [4] | [18] | [20]
inactive: all other assays above

O=C(CCCCCCCCc1cccnc1)N1CCC(C=C(c2ccccc2)c2ccccc2)CC1
not listed: [2] | [6] | [9] | [17] | [18] | [20]
inactive: all other assays above

CCCCCCCCCCCCOC(=O)c1ccc(O)cc1
not listed: [1] | [8] | [19]
inactive: all other assays above

COc1cc2nc(N3CCN(C(=O)C4CCCO4)CC3)nc(N)c2cc1OC (centres undefined)
not listed: [3] | [8] | [10] | [11] | [12] | [14] | [17] | [20]
inactive: all other assays above

CCCCCCCC(=O)Oc1c(Br)cc(C#N)cc1Br
not listed: [2] | [12] | [13] | [18]
inactive: all other assays above

C#C[C@]1(OC(C)=O)CC[C@H]2[C@@H]3CCC4=C[C@@H](OC(C)=O)CC[C@@H]4[C@H]3CC[C@@]21C
inactive: [16] | [2] | [4] | [5] | [6] | [7] | [8] | [9] | [14] | [19] | [15]

CCN(CC)C(=O)/C(C#N)=C/c1cc(O)c(O)c([N+](=O)[O-])c1
inactive: [1] | [16] | [3] | [5] | [7] | [10] | [11] | [17] | [14]
